Values joined by “and” are separate entries in the source; they are usually repeats but may differ in a detail not shown here. Equal entries are not always repeated. Out of some 230,000 compounds screened, about 3,600 (1.6%) were called active. Roughly 15% stayed inconclusive and do not appear here. Calls come from the whole dose curve; as a rule, active = well fitted inhibition curve with a large enough effect (not every such curve was filed as active); inconclusive = small, poorly fitted or top-dose-only effect, or another doubt; inactive = no such curve, though single readings can be large or run the other way. Shown is part of a subset that was picked to be rich in actives.
target: Lysine-specific demethylase 4E (Homo sapiens) (UniProt B2RXH2); assay: qHTS Assay for Inhibitors of Human Jumonji Domain Containing 2E (JMJD2E); conditions: JMJD2E catalytic domain, FDH-coupled NADH fluorescence (FDH is formaldehyde dehydrogenase); series mostly up to 57.1 µM; activity change, negative = inhibition: at the top concentration
Note: nearly all actives have a fitted effect of over 50% in size.
Potency is the fitted concentration of half-maximal effect.
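Throughout, for activity change, negative = inhibition: 0% = wells with enzyme and -100% = buffer wells without enzyme.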

Lysine-specific demethylase 4E (Homo sapiens), sequence (B2RXH2 1-337 limits assumed): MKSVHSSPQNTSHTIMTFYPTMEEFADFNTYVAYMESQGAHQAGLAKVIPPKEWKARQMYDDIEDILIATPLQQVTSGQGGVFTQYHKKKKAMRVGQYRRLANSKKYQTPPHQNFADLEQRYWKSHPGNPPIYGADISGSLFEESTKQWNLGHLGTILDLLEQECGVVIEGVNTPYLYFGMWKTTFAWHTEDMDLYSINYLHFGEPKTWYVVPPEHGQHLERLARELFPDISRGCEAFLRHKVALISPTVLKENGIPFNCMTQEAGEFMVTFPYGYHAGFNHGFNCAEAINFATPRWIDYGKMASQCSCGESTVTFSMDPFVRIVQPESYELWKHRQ

Activity change, negative = inhibition, inactive:
Cc1csc(NC(=O)NC2(C(F)(F)F)Oc3ccccc3O2)n1 9.22%
Oc1c(C(c2ccccn2)N2CCOCC2)ccc2cccnc12 (stereo not drawn) -10.2%
O=C(Nc1cccc(S(=O)(=O)NC2=NCCC2)c1)C1CCCCC1 3.5%
Cc1cccc(C)c1NC(=S)N(Cc1cccnc1)Cc1ccccc1Cl 2.9%
COc1ccccc1C(=O)CSc1cccc[n+]1[O-] -5.39%
CCOC(=O)c1c(C)oc(C)c(C(=O)OCC)c1=O 5.03%
NC(=O)c1ccc(N2CCOCC2)nc1 1.96%
Cc1cc(N2CCN(c3ccc(F)cc3)CC2)n2ncnc2n1 4.37%
CCC1=C(C(=O)OC)C(c2cc(OC)ccc2OC)C(C#N)=C(N)O1 (stereo not drawn) -0.399%
CC(C)C[C@H](CO)Nc1nc(N(C)c2cccc(Cl)c2)c2ncn(C(C)C)c2n1 2.12%
CN(C)C(=O)c1cccn(Cc2cccc(C(F)(F)F)c2)c1=O -5.47%
Cn1c(=O)c2c(-c3cccc(Br)c3)c(C#N)c(N)nc2n(C)c1=O 2.47%
Cc1ccc(C(=O)NCC(=O)OCC(=O)Nc2cccc(S(=O)(=O)N3CCCC3)c2)cc1C 2.45%
CN(C)C(=S)Nc1ccc(Br)cc1Cl 9.36%
CCOC(=O)c1c(CC(C)C)csc1/N=C/C1=C(O)CCCC1=O -4.66%
Brc1ccc(CSc2ccc(-c3ccco3)nn2)cc1 -6.02%
CCC1C(C#N)=C(SC)NC2=C1C(=O)CC(C)(C)C2 (stereo not drawn) -6.81%
O=C(NCCOCc1ccc(Cl)cc1)c1ncn[nH]1 3.54%
C=CCNC(=O)CSc1nc2scc(-c3ccco3)c2c(=O)n1CC=C -26.5%
Oc1cccc(C2c3[nH]c4ccccc4c3CCN2Cc2cnn(-c3ccccc3)c2)c1 (stereo not drawn) -19%
O=C(Nc1ccc(S(=O)(=O)Nc2nccs2)cc1)c1cccc(S(=O)(=O)N2CCOCC2)c1 -2.79%
COc1ccc2c(c1)O[C@@H](c1ccc3c(c1)OCO3)[C@H](OC(=O)NCCc1ccc(OC)c(OC)c1)C2=O 3.27%
CCN(CC)CCNC(=O)c1sc2ncn(CC(=O)Nc3ccc(C)c(Cl)c3)c(=O)c2c1C -11.2%
Cc1ccc2cc(/C=N/NC(=O)[C@@H]3CCCN3)c(Cl)nc2c1 -2.24%
Oc1ccc2ccccc2c1C=Nc1ccccc1 -5.63%
CN(C(=O)CCn1c(=S)oc2ccccc21)C1CCCCC1 2.53%
O=C1CC(N2CCN(c3ccc(F)cc3)CC2)C(=O)N1c1ccccc1 (stereo not drawn) -0.114%
CCCC(=O)N1c2ccc(-c3csc(N)n3)cc2CC1C (stereo not drawn) -25.3%
CCOC(=O)CSc1nc(C)c(Oc2ccc(Cl)cc2Cl)c(=O)[nH]1 3.14%
CCOC(=O)c1ccc(N2C(=O)CC(Sc3nc(O)c(CC)c(=O)[nH]3)C2=O)cc1 (stereo not drawn) 8.88%
O=C(NC(=O)N1CCSCC1)c1c(Cl)cccc1Cl -0.9%
CCN(CC)c1ccc(/C=N/Nc2nc(C)cc(C)n2)c(O)c1 -10.7%
COc1ccc(COCC(O)CN2CCC(C(N)=O)CC2)cc1 (stereo not drawn) -0.742%
NC(=O)COc1ccc2c3c(c(=O)oc2c1)CCCCC3 3.79%
CCCCCCCC(=O)OC(CN1CCCCCC1)CN1CCCC1=O (stereo not drawn) 1.81%
O=C(CCC(=O)Nc1ccccc1)N/N=C/c1ccccc1F -1.17%
O=C(Nc1ccc(Cl)cc1)Nc1ccc(C(=O)N2CCOCC2)cc1 4.19%
COc1cccc([C@@H]2Oc3ccc(Br)cc3C(=O)[C@H]2OC(=O)NCc2ccc3c(c2)OCO3)c1 -24.1%
Oc1ccc(N2CCN(C(=S)NCc3ccccc3)CC2)cc1 -10.7%
c1ccc(-c2nnc(N3CCOCC3)c3ccccc23)cc1 -2.56%
Cc1nc(C(=O)N2CCCC(C(=O)c3ccc(Cl)cc3)C2)cs1 (stereo not drawn) 10.1%
C/C(=C\c1ccco1)CN1CCC(N2CCC(C(=O)N3CCOCC3)CC2)CC1 0.474%
Cn1c(CO)cnc1SCc1ccccc1 -1.07%
CCOC(=O)c1cn[nH]c1NC(=S)Nc1ccccc1 -9.9%
O=C(Cc1ccccc1)Nc1c(Cl)ccc2nsnc12 9.63%
O=C(Nc1n[nH]c(C(F)(F)F)n1)c1cccs1 5.52%
COc1ccc(N2C(=O)CC(Sc3n[nH]c(-c4ccc(C)cc4)n3)C2=O)cc1 (stereo not drawn) -11.9%
CCc1cccc2c(=O)c(C(=O)NCCCOC)c[nH]c12 -11.7%
CCCCc1nc2ccccc2c(=O)n1NC(=O)c1c(O)c2cccc3c2n(c1=O)CC3 12.9%
CC1(OC(=O)CCc2ccccc2)C(=O)C=C2C=C(c3ccc(C#N)cc3)N(CCc3ccccn3)C=C2C1=O (stereo not drawn) -1.14% [at 11.4 µM]
Cc1cc(C)nc(S/C=C/C(=O)c2ccccc2)n1 10%
COc1ccc(C2C(C#N)=C(/N=C/N3CCOCC3)OC3=C2C(=O)CC(C)(C)C3)cc1OC (stereo not drawn) 9.69%
O=C(Nc1ccccc1)N1CCN(C2c3ccccc3-c3ccccc32)CC1 1.98%
CCc1nc(C)cn1S(=O)(=O)c1cc([N+](=O)[O-])ccc1Cl 6.08%
CCC/C(C)=N\Nc1nc2c(c(=O)n(C)c(=O)n2C)n1C -5.67%
COC(=O)C1=C(C)OC(N)=C(C#N)C1c1cc(OC)ccc1OC (stereo not drawn) 2.33%
Cc1nc(N)sc1N=Nc1c(C)n(C)n(-c2ccccc2)c1=O -9.39%
CC(C)N1CCC(=NNc2ccc([N+](=O)[O-])cc2S(=O)(=O)N2CCOCC2)CC1 -24.1%
C=CCN(C(=O)Nc1ccc2c(c1)nc(C)n2C)c1ccccc1 1.69%
COCCn1c(SCC(=O)Nc2cc(OC)ccc2OC)nc2c(c1=O)SC(C)C2 (stereo not drawn) -1.2%
NCCCCCC(=O)N/N=C/c1ccc2nccnc2c1 -4.08%
CC1CC(C)(C)n2c(O)c(N=NC(N)=S)c3cccc1c32 (stereo not drawn) 8.14%
O=C(COC(=O)c1ccc2c(c1)OCCO2)NCc1ccccc1 4.35%
CCn1cc(CN2CCCC(CNS(=O)(=O)Cc3ccccc3)C2)cn1 (stereo not drawn) -1.97%
CS(=O)(=O)c1ccc(Cl)c(NC(=O)Nc2ccccc2)c1 4.04%
N/C(=N\OC(=O)Nc1ccccc1)c1ccno1 -3.04%
COc1ccccc1P(=O)(c1ccccc1)c1ccccc1NC(C)=O (stereo not drawn) 3.73%
c1ccc(CSc2nnc(-c3ccco3)n2Cc2ccccc2)cc1 -1.27%
O=c1c2ccccc2nc(N/N=C/c2ccccc2)n1O -8.4%
COc1ccc(CCNS(=O)(=O)c2cccc3cccnc23)cc1OC 8.86%
CC#CC[N+](C)(C)CCCCCC 8.38%
CC(=O)Nc1ccc(NC(=O)CSc2ncnc3c2cnn3Cc2ccccc2)cc1 0.598%
CC1(OC(=O)C2CCCC2)C(=O)C=C2C=C(c3ccc(C#N)cc3)OC=C2C1=O (stereo not drawn) -0.534%
Cc1cc(=O)n2c3c(cccc13)CCC2 -18.6%
O=C(COC(=O)c1c2c(nc3ccccc13)/C(=C\c1cccs1)CCC2)Nc1ccccc1Cl -20.3%
COc1ccc(-c2csc(Nc3ccc(O)cc3)n2)cc1 -1.49%
O=C(N/N=C/c1ccc([N+](=O)[O-])o1)c1cccc(S(=O)(=O)N2CCOCC2)c1 -14.5%
Cc1[nH]n(C)c(=O)c1N=Nc1ccc(S(C)(=O)=O)cc1 -23.4%
Cc1cc(-c2nnc(CCC(=O)NC(c3ccccc3)c3ccccc3)o2)no1 -3.52%
O=C(NC(=S)Nc1ccc(S(=O)(=O)N2CCOCC2)cc1)c1ccccc1[N+](=O)[O-] -2.52%
CCCN1C(=O)C(Cc2nc3ccccc3c(=O)n2-c2ccccc2)c2cc(C)ccc21 (stereo not drawn) -3.33%
CC(=O)c1c(C)[nH]c(=S)c(C#N)c1-c1ccc(F)cc1 -4.15%
O=C(CSc1nnnn1-c1ccc(O)cc1)c1ccc(F)cc1 -21.2%

Potency, inactive:
CCc1cc(CNC(=O)CC2C(=O)NCCN2Cc2ccccc2C(F)(F)F)on1 (stereo not drawn)
CCNc1nc(NCC)nc(N/N=C/c2ccc(O)c(OC)c2)n1

Potency, active:
O=C1C(c2ccccn2)=[N+]([O-])c2ccccc21 12.6 µM
CCCc1ccc(C(=O)[C@@H]2[C@@H](C(C)=O)N3c4ccc(F)cc4C=C[C@@H]3[C@@]23C(=O)Nc2ccccc23)cc1 14.1 µM
NC(=O)C1=C[C@@H](c2csc3ccccc23)C[C@@H](OCc2ccc(CO)cc2)O1 22.4 µM
c1ccc(CSc2nnc(-c3ccco3)c(-c3ccco3)n2)cc1 7.94 µM
Oc1ccc(/C=N/NC2=NCCCCC2)c(O)c1 22.4 µM
CCNC(=O)c1c(O)c2cccc3c2n(c1=O)CC3 3.16 µM
Cc1ccc(N2C(=O)CC(Sc3ncn[nH]3)C2=O)cc1 (stereo not drawn) 2.51 µM
ON=C1/C(=N\O)CC2(C/C1=N/O)OCCO2 7.08 µM
CCN(CC)c1ccc(/C=N/NC(=O)c2cnccn2)c(O)c1 10 µM
CC1OC(OCC2OC(Oc3c(-c4ccc(O)c(O)c4)oc4cc(O)cc(O)c4c3=O)C(O)C(O)C2O)[C@@H](O)C(O)C1O (stereo partly drawn) 7.08 µM
O=C1CCC(=O)N(O)CCCCCNC(=O)CCC(=O)N(O)CCCCCNC(=O)CCC(=O)N(O)CCCCCN1 7.94 µM
COc1ccc(C2C(C#N)=C(N)Oc3cc(N)ccc32)cc1OC (stereo not drawn) 12.6 µM
Oc1ccc(CNc2ccccc2O)cc1 15.8 µM
CSc1c(SCc2ccccc2)cnn(Cc2ccccc2)c1=O 12.6 µM
CCCN(C/C=C\I)[C@@H]1CCc2cccc(O)c2C1 28.2 µM
N#C/C(=C\c1ccc(O)c(O)c1)C(=O)NCc1ccccc1 15.8 µM and 20 µM
Nc1nonc1-n1nnc(C(=O)N/N=C/c2cc(Br)ccc2O)c1CSC1=NCCS1 20 µM
NC(=O)c1ccc(NC(=O)COC(=O)c2c3c(nc4ccccc24)/C(=C\c2ccc4c(c2)OCO4)CCC3)cc1 3.16 µM
Cc1ccc(/C=N/NC(=O)C2=NNC(c3ccccc3)(c3ccccc3)C2)c(O)c1 10 µM
CC(C)(C)c1ccc(/C=C2\Oc3c(ccc(O)c3CN3CCN(CCO)CC3)C2=O)cc1 14.1 µM
COc1ccc(N2CCN(Cc3ccc(Br)s3)CC2)cc1 14.1 µM
O=C(N/N=C/c1ccc(O)c(O)c1)C1c2ccccc2Oc2ccccc21 14.1 µM
Oc1ccc(N=Nc2nccs2)c(O)c1 8.91 µM

Source: PubChem BioAssay AID2147 (National Center for Advancing Translational Sciences (NCATS), 2009)
